# Measurements as given in PubChem BioAssay (EPA / NIEHS).
# Calls of active or inactive are those of the source. How the source made its calls: active means hit-call score of the fitted dose curve at least 0.9, where 1 is the maximum; inactive means score below 0.9.
# Read-out: Caspase-3 (Homo sapiens) (UniProt P42574)
# Assay: LTEA_HepaRG_CASP3: Life Technologies and Expression Analysis (LTEA) Assay for cysteine-aspartic acid protease (CASP3) using HepaRG (AID 2283477)
# Conditions: mRNA level, 48 h; actives raise or lower the signal
# Method: LTEA_HepaRG is a cell based, multiplexed-readout assay that uses HepaRG, a human liver cell line, with measurements taken at 48 hours after chemical dosing on a 96-well plate.LTEA_HepaRG_CASP3 is one of 102 assay component(s) measured in the LTEA HepaRG cell culture assay. It is a marker of Cell proliferation, survival, death.Data from the assay component LTEA_HepaRG_CASP3 was analyzed into 1 endpoint. This assay endpoint, LTEA_HepaRG_CASP3, was analyzed with bidirectional fitting relative to DMSO as the negative control and baseline of activity. Using a type of inducible reporter, measures of mRNA induction for gain or loss-of-signal activity can be used to understand regulation of transcription factor activity. To generalize the intended target to other relatable targets, this assay endpoint is annotated to the protease intended target family, where the subfamily is cysteine protease.
# A total of 1060 chemcials from the ToxCast library were tested in eight-point concentration-response experiments. Cell culture and cytotoxicity assays were conducted at Thermo Fisher Scientific's Custom Services facility (Madison, WI). A single lot of human HepaRG cells (Thermo Fisher Scientific, Frederick, MD) was used for the cell culture experiments. 96-well format collagen type I coated plates of human HepaRG cells were prepared using established methods. Briefly, cryopreserved HepaRG cells were thawed, plated at a density of approximately 100,000 cells/well in HepaRG Thaw, Plate, and General Purpose media (HPRG770, Thermo Fisher Scientific), and incubated for 48 hours. 0.5% DMSO was selected as vehicle control to balance the requisite need of DMSO in HepaRG cultures to maintain differentiation (for example, baseline metabolism, proportions of hepatocytes vs. cholangiocytes), while enabling further hepatic receptor pathway activation (for example, PXR and CAR) in response to chemical exposure. 48 hours after plating, the culture medium was replaced with HepaRG Serum-Free Incudtion Media. Cells were exposed to each test chemical in duplicate and maintained in CO2 incubators for another 48 hours. Chemical plates were thawed to room temperature and 200x concentrations of treatment groups were prepared. 8-point conentration-reponse curves were made with the highest exposure at 100 uM, followed by half-log dilutions, all in 0.5% DMSO. Each test plate contained variouse controls, induction positive controls (1mM phenobarbital), cytotoxicity positive controls ([…] aflatoxin B1), vehicle controls (0.5% DMSO), and total lysis controls (0.5% DMSO). Cell morphology images were taken using an Essen IncuCyte FLR automated microscope, with six 96-well plates imaged in about 24 minutes. Images were captured and exported and JPEG files. Spent culture media was transfered to black-well plates for the LDH assay, and remaining media was sorted at -80 C for later use. Cells were treated with RLT buffer and frozen until shipped for gene expression analysis. Total RNA was isolated from the cell suspension in 75 uL of Buffer RLT (Qiagen, Germantown, MD 20874) by Quintiles/Expression Analysis (Durham, NC) using a custom isolation procedure. Total RNA from each plate well was transferred to a preamplification plate. Fluidigm's 96.96 Dynamic ArrayTM (Fluidigm, Amsterdam, the Netherlands) technology was used for gene expression analyses by quantitative reverse transcription polymerase chain reaction (qRT-PCR, performed by Quintiles/Expression Analysis, Durham, NC)89. Standard TaqManTM Assays (Applied Biosystems/ThermoFisher Scientific, Foster City, CA) were used to assess the expression of 93 genes selected based on their selectivity and sensitivity to important hepatic receptors known to be modulated by environmental chemicals; importance in human hepatocyte functionality; and hepatotoxicity. […]
# Sequence of Caspase-3 (Homo sapiens) (P42574 whole entry, looked up): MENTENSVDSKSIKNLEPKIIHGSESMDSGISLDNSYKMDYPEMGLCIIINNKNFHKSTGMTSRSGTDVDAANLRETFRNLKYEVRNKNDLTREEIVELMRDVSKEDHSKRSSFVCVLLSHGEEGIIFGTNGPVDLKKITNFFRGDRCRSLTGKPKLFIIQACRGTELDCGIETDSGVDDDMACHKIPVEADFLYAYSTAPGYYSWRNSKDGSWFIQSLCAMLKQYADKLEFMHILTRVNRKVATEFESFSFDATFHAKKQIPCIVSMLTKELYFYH
Compound,AC50,outcome
C=C(C)C(=O)[O][Sn]([CH2]CCC)([CH2]CCC)[CH2]CCC,5 µM (active),–
CC(C)(c1ccccc1)c1ccc(O)c(C(C)(C)c2ccccc2)c1,–,inactive
CC(C)(C)c1cc(O)ccc1O,–,inactive
CN(C)N=O,–,inactive
CCOP(=S)(OCC)SCSP(=S)(OCC)OCC,0.095 µM (active),–
O=C1C2(Cl)C3(Cl)C4(Cl)C(Cl)(Cl)C5(Cl)C3(Cl)C1(Cl)C5(Cl)C24Cl (stereo not given),92.3 µM (active),–
C[C@]12CCC(=O)C[C@@H]1CC[C@@H]1[C@@H]2CC[C@]2(C)[C@@H](O)CC[C@@H]12,–,inactive
COc1cc(-c2ccc(N)c(OC)c2)ccc1N,–,inactive
O=C(Nc1ccc2[nH]ccc2c1)c1cc2cc(F)ccc2n1Cc1cccc(F)c1,–,inactive
ClCC(Cl)CCl,–,inactive
O=C(O)C(Cl)(Cl)Cl,–,inactive
CC(=O)[O][Hg][c]1ccccc1,23.1 µM (active),–
CC(C)(OO)c1ccccc1,–,inactive
ClC1(Cl)C2(Cl)C3(Cl)C4(Cl)C(Cl)(Cl)C5(Cl)C3(Cl)C1(Cl)C5(Cl)C24Cl (stereo not given),–,inactive
CCC(C)(C)c1ccc(O)c(C(C)(C)CC)c1,–,inactive
CC(C)(C)CC(C)(C)c1ccc(O)cc1,–,inactive
CCCCCCCCc1ccc(O)cc1,–,inactive
O=C(O)C(F)(F)C(F)(F)C(F)(F)C(F)(F)C(F)(F)C(F)(F)F,–,inactive
C[C@@H]1C[C@@H]([C@H](O)CC2CC(=O)NC(=O)C2)C(=O)[C@@H](C)C1,12.3 µM (active),–
Cn1sc(Cl)cc1=O,–,inactive
C=CC(=O)OCCCCCC(C)C,–,inactive
CCC(=O)C(CC(C)N(C)C)(c1ccccc1)c1ccccc1 (stereo not given),–,inactive
O=[N+]([O-])c1ccc(O)c([N+](=O)[O-])c1,7 µM (active),–
CCN1CCC2(CC1)COc1cc3c(cc12)N(C(=O)c1ccc(-c2ccc(-c4nnc(C)o4)cc2C)cc1)CC3,–,inactive
NC(=O)O,–,inactive
O=C(O)C(F)(F)C(F)(F)C(F)(F)C(F)(F)C(F)(F)C(F)(F)C(F)(F)C(F)(F)C(F)(F)C(F)(F)F,–,inactive
O=c1[nH]c(=O)[nH]c(=O)[nH]1,–,inactive
Oc1cccc2cccnc12,–,inactive
CCOP(=S)(OCC)Oc1nc(Cl)c(Cl)cc1Cl,–,inactive
Cc1ccccc1N,–,inactive
